Several values for one entry are separate records, joined by “and”; a condition that tells them apart may be missing. Equal entries are not always repeated. Results filed as inconclusive are left out. Where a call stands in place of a potency, no number is given. The source holds several records for some structures; these can differ, active in one and inactive in another. Activity calls are given as the source filed them. Calls come from the whole dose curve; as a rule, active = well fitted curve in the direction sought with a large enough effect; inconclusive = small, poorly fitted or top-dose-only effect, or another doubt; inactive = no such curve, though single readings can be large; an effect the other way counts as inactive or inconclusive.
How the values were obtained:
HaCat [1] = test: Cytotoxic Profiling of Annotated Libraries Using Quantitative High-Throughput Screening (AID 1296008); details: Five cell lines viability, CellTiter-Glo ATP luminescence, 48-72 h; max response: stronger effect = lower value; note: nearly all actives have a fitted effect of over 60% in size; note: potency is the fitted concentration of half-maximal effect
In short: (§1)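 Cytotoxicity was measured as CellTiter-Glo ATP luminescence, read after 10 min at room temperature. Compound treatment of the cells lasted 48 or 72 hr at 37 degrees Celsius in a qHTS format.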

KB-3-1 = test: as above; details: Five cell lines viability, CellTiter-Glo ATP luminescence, 48-72 h; max response: stronger effect = lower value
In short: as §1

NIH3T3 [2] = test: as above; details: Five cell lines viability, CellTiter-Glo ATP luminescence, 48-72 h; max response: stronger effect = lower value
In short: as §1

HACAT [3] = test: qHTS assay to identify novel small-molecules to repurpose for Merkel cell carcinoma treatment (AID 1296009); details: MCC and control cell lines, CellTiter-Glo viability, 72 h; note: nearly all actives have a fitted effect of over 60% in size; note: potency is the fitted concentration of half-maximal effect
In short: (§2)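 Cell viability, measured as CellTiter-Glo luminescence, was normalized between DMSO and no-cell wells. The cells had been exposed to 8- or 11-point compound dilutions for 72 hr at 37 degree celsius.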

HEK293T [4] = test: as above; details: MCC and control cell lines, CellTiter-Glo viability, 72 h; at 44.8 µM (top of the series) unless noted
In short: as §2

MCC-13 = test: as above; details: MCC and control cell lines, CellTiter-Glo viability, 72 h; series mostly up to 46 µM
In short: as §2

MKL-1 = test: as above; details: MCC and control cell lines, CellTiter-Glo viability, 72 h; series mostly up to 46 µM
In short: as §2

MKL-2 = test: as above; details: MCC and control cell lines, CellTiter-Glo viability, 72 h; series mostly up to 46 µM
In short: as §2

NIH3T3 [5] = test: as above; details: MCC and control cell lines, CellTiter-Glo viability, 72 h; at 44.8 µM (top of the series) unless noted
In short: as §2

UISO = test: as above; details: MCC and control cell lines, CellTiter-Glo viability, 72 h; series mostly up to 46 µM
In short: as §2

WaGa = test: as above; details: MCC and control cell lines, CellTiter-Glo viability, 72 h; series mostly up to 46 µM
In short: as §2

C33A = test: Primary qHTS to identify gynecologic anti-cancer compounds using libraries of approved drugs and bioactive compounds (AID 1345084); details: Gynecologic cancer cell panel viability, ATPlite luminescence, 48 h; series mostly up to 57.5 µM; note: nearly all actives have a fitted effect of over 55% in size
In short: (§3)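 In this quantitative HTS, cell killing is estimated from loss of ATP-dependent luciferase light. Cells see five compound concentrations over a 48 h exposure.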

CAOV3 = test: as above; details: Gynecologic cancer cell panel viability, ATPlite luminescence, 48 h; series mostly up to 57.5 µM
In short: as §3

CASKI = test: as above; details: Gynecologic cancer cell panel viability, ATPlite luminescence, 48 h; series mostly up to 57.5 µM
In short: as §3

Es-2 = test: as above; details: Gynecologic cancer cell panel viability, ATPlite luminescence, 48 h; series mostly up to 57.5 µM
In short: as §3

HeLa = test: as above; details: Gynecologic cancer cell panel viability, ATPlite luminescence, 48 h; series mostly up to 57.5 µM
In short: as §3

Hek293T [6] = test: as above; details: Gynecologic cancer cell panel viability, ATPlite luminescence, 48 h, control line for the selectivity index; series mostly up to 57.5 µM
In short: as §3

JEG-3 = test: as above; details: Gynecologic cancer cell panel viability, ATPlite luminescence, 48 h; series mostly up to 57.5 µM
In short: as §3

OV90 = test: as above; details: Gynecologic cancer cell panel viability, ATPlite luminescence, 48 h; series mostly up to 57.5 µM
In short: as §3

MCC-26 = test: qHTS assay to identify novel small-molecules to repurpose for Merkel cell carcinoma treatment (AID 1296009); details: MCC and control cell lines, CellTiter-Glo viability, 72 h; series mostly up to 46 µM; note: nearly all actives have a fitted effect of over 60% in size; note: potency is the fitted concentration of half-maximal effect
In short: as §2

[7] = at 44.8 µM (top of the series) unless noted

Structure (SMILES): CCOc1cc(N)c(Cl)cc1C(=O)NCC1CN(Cc2ccc(F)cc2)CCO1 (stereo not drawn)
- max response (HaCat [1]): -10.3% (inactive)
- outcome (HaCat [1]): inactive
- max response (KB-3-1): 4.82% (inactive) and -2.19% (inactive)
- max response (NIH3T3 [2]): 1.17% (inactive)
- outcome (NIH3T3 [2]): inactive
- outcome (HACAT [3]; [7]): inactive
- outcome (HEK293T [4]): inactive
- Potency (MCC-13): inactive
- Potency (MKL-1): inactive
- Potency (MKL-2): inactive
- outcome (NIH3T3 [5]): inactive
- Potency (UISO): inactive
- Potency (WaGa): inactive
- Potency (C33A): inactive
- Potency (CAOV3): inactive
- Potency (CASKI): inactive
- Potency (Es-2): inactive
- Potency (HeLa): inactive
- Potency (Hek293T [6]): inactive
- Potency (JEG-3): inactive

Structure (SMILES): O=P(O)(O)C(O)(Cc1cccnc1)P(=O)(O)O
- max response (HaCat [1]): -18.6% (inactive)
- outcome (HaCat [1]): inactive
- max response (KB-3-1): 16.5% (inactive) and 4.21% (inactive) and 6.74% (inactive)
- max response (NIH3T3 [2]): -4.1% (inactive) and 0.573% (inactive)
- outcome (NIH3T3 [2]): inactive
- outcome (HACAT [3]; at 4.96 µM (top of the series)): inactive
- outcome (HACAT [3]; at 44.8 µM (top of the series)): inactive
- outcome (HEK293T [4]): inactive
- Potency (MCC-13): inactive
- Potency (MKL-1): inactive
- Potency (MKL-2): inactive
- outcome (NIH3T3 [5]): inactive
- Potency (UISO): inactive
- Potency (WaGa): inactive
- Potency (C33A): inactive
- Potency (CAOV3): inactive
- Potency (CASKI): inactive
- Potency (Es-2): inactive
- Potency (HeLa): inactive
- Potency (Hek293T [6]): inactive
- Potency (JEG-3): inactive
- Potency (OV90): inactive

Structure (SMILES): CC1=NN(c2ccccc2)C(=O)C1
- max response (HaCat [1]): -6.55% (inactive)
- outcome (HaCat [1]): inactive
- max response (KB-3-1): 3.2% (inactive)
- outcome (KB-3-1): inactive
- max response (NIH3T3 [2]): 2.82% (inactive)
- outcome (NIH3T3 [2]): inactive
- outcome (HACAT [3]; [7]): inactive
- Potency (MCC-13): inactive
- Potency (MCC-26): inactive
- Potency (MKL-1): inactive
- Potency (MKL-2): inactive
- outcome (NIH3T3 [5]): inactive
- Potency (UISO): inactive
- Potency (WaGa): inactive
- Potency (C33A): inactive
- Potency (CAOV3): inactive
- Potency (CASKI): inactive
- Potency (Es-2): inactive
- Potency (HeLa): inactive
- Potency (Hek293T [6]): inactive
- Potency (JEG-3): inactive
- Potency (OV90): inactive

Structure (SMILES): CC(=O)CC(c1ccccc1)c1c(O)c2ccccc2oc1=O (stereo not drawn)
- max response (HaCat [1]): -6.98% (inactive)
- outcome (HaCat [1]): inactive
- max response (KB-3-1): 7.33% (inactive) and -13.6% (inactive) and 2.81% (inactive)
- max response (NIH3T3 [2]): -11.7% (inactive) and -5.84% (inactive)
- outcome (HACAT [3]; [7]): inactive
- outcome (HEK293T [4]): inactive
- Potency (MCC-13): inactive
- Potency (MCC-26): inactive
- Potency (MKL-1): inactive
- Potency (MKL-2): inactive
- Potency (UISO): inactive
- Potency (WaGa): inactive
- Potency (C33A): inactive
- Potency (CAOV3): inactive
- Potency (CASKI): inactive
- Potency (Es-2): inactive
- Potency (HeLa): inactive
- Potency (Hek293T [6]): inactive
- Potency (JEG-3): inactive
- Potency (OV90): inactive

Structure (SMILES): CCOCC(O)COc1ccc(NC(=O)CC[S+](C)C)cc1 (stereo not drawn)
- max response (HaCat [1]): 4.61% (inactive)
- outcome (HaCat [1]): inactive
- max response (KB-3-1): -5.04% (inactive)
- outcome (KB-3-1): inactive
- max response (NIH3T3 [2]): 4.96% (inactive) and 4.72% (inactive)
- outcome (HACAT [3]; [7]): inactive
- Potency (MCC-13): inactive
- Potency (MKL-1): inactive
- Potency (MKL-2): inactive
- Potency (UISO): inactive
- Potency (WaGa): inactive
- Potency (C33A): inactive
- Potency (CAOV3): inactive
- Potency (CASKI): inactive
- Potency (Es-2): inactive
- Potency (Hek293T [6]): inactive
- Potency (JEG-3): inactive
- Potency (OV90): inactive

Structure (SMILES): CN(C)CCc1c[nH]c2ccc(C[C@H]3COC(=O)N3)cc12
- Potency (HaCat [1]): 14.8 µM (active)
- max response (HaCat [1]): 4.23% (inactive)
- outcome (HaCat [1]): inactive
- max response (KB-3-1): 7.3% (inactive) and 1.82% (inactive)
- Potency (NIH3T3 [2]): 10.5 µM (active)
- max response (NIH3T3 [2]): -0.145% (inactive)
- outcome (NIH3T3 [2]): inactive
- outcome (HACAT [3]; [7]): inactive
- Potency (MCC-13): inactive
- Potency (MKL-1): inactive
- Potency (MKL-2): inactive
- outcome (NIH3T3 [5]): inactive
- Potency (UISO): inactive
- Potency (WaGa): inactive
- Potency (C33A): inactive
- Potency (CAOV3): inactive
- Potency (CASKI): inactive
- Potency (Es-2): inactive
- Potency (HeLa): inactive
- Potency (Hek293T [6]): inactive
- Potency (JEG-3): inactive
- Potency (OV90): inactive

Structure (SMILES): CCOC(=O)c1ccc(OC(=O)CCCCCN=C(N)N)cc1
- max response (HaCat [1]): 4.21% (inactive)
- outcome (HaCat [1]): inactive
- max response (KB-3-1): 1.69% (inactive) and -0.41% (inactive)
- outcome (NIH3T3 [2]): inactive
- outcome (HACAT [3]; [7]): inactive
- outcome (HEK293T [4]): inactive
- Potency (MCC-13): inactive
- Potency (MCC-26): inactive
- Potency (MKL-1): inactive
- Potency (MKL-2): inactive
- outcome (NIH3T3 [5]): inactive
- Potency (UISO): inactive
- Potency (WaGa): inactive
- Potency (C33A): inactive
- Potency (CAOV3): inactive
- Potency (CASKI): inactive
- Potency (Es-2): inactive
- Potency (HeLa): inactive
- Potency (Hek293T [6]): inactive
- Potency (JEG-3): inactive
- Potency (OV90): inactive

Structure (SMILES): NS(=O)(=O)c1cc2c(cc1Cl)NC(C(Cl)Cl)NS2(=O)=O (stereo not drawn)
- max response (HaCat [1]): -16.1% (inactive)
- outcome (HaCat [1]): inactive
- max response (KB-3-1): 9.97% (inactive)
- outcome (KB-3-1): inactive
- max response (NIH3T3 [2]): 3.32% (inactive) and -1.25% (inactive)
- outcome (HACAT [3]; [7]): inactive
- outcome (HEK293T [4]): inactive
- Potency (MCC-13): inactive
- Potency (MCC-26): inactive
- Potency (MKL-1): inactive
- Potency (MKL-2): inactive
- Potency (UISO): inactive
- Potency (WaGa): inactive
- Potency (C33A): inactive
- Potency (CAOV3): inactive
- Potency (CASKI): inactive
- Potency (Es-2): inactive
- Potency (Hek293T [6]): inactive
- Potency (JEG-3): inactive
- Potency (OV90): inactive

Structure (SMILES): CCn1cc(C(=O)O)c(=O)c2cc(F)c(N3CCN(C)CC3)cc21
- max response (HaCat [1]): -4.37% (inactive)
- outcome (HaCat [1]): inactive
- max response (KB-3-1): 2.67% (inactive) and -1.65% (inactive)
- max response (NIH3T3 [2]): -2.14% (inactive)
- outcome (NIH3T3 [2]): inactive
- outcome (HACAT [3]; [7]): inactive [at 17.4 µM]
- outcome (HEK293T [4]): inactive [at 17.4 µM]
- Potency (MCC-13): inactive
- Potency (MCC-26): inactive
- Potency (MKL-1): inactive
- Potency (MKL-2): inactive
- outcome (NIH3T3 [5]): inactive [at 17.4 µM]
- Potency (UISO): inactive
- Potency (WaGa): inactive
- Potency (C33A): inactive
- Potency (CAOV3): inactive
- Potency (CASKI): inactive
- Potency (Es-2): inactive
- Potency (HeLa): inactive
- Potency (Hek293T [6]): inactive
- Potency (JEG-3): inactive
- Potency (OV90): inactive

Structure (SMILES): O=c1cc(O)c(Cl)c[nH]1
- max response (HaCat [1]): -15.6% (inactive)
- outcome (HaCat [1]): inactive
- max response (KB-3-1): 2.19% (inactive)
- max response (NIH3T3 [2]): 2.08% (inactive)
- outcome (NIH3T3 [2]): inactive
- outcome (HACAT [3]; [7]): inactive
- Potency (MCC-13): inactive
- Potency (MCC-26): inactive
- Potency (MKL-1): inactive
- Potency (MKL-2): inactive
- outcome (NIH3T3 [5]): inactive
- Potency (UISO): inactive
- Potency (WaGa): inactive and 8.33 µM (active)
- Potency (C33A): inactive
- Potency (CAOV3): inactive
- Potency (CASKI): inactive
- Potency (Es-2): inactive
- Potency (HeLa): inactive
- Potency (Hek293T [6]): inactive
- Potency (JEG-3): inactive
- Potency (OV90): inactive

— PubChem BioAssay (NCATS)
